# Measured values taken from PubChem BioAssay (NCI).
# “And” between values parts separate entries of the source, which are not always exact repeats. Equal entries are not always repeated. Compounds without any hit were thinned out: in the full panel of roughly 83,000, 20% have a hit.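 Plates (96-well) were seeded with cells, treated with compound at one concentration, and incubated for 48 hours before percent growth was determined.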 A number with no mark means an inactive call. The source made the active and inactive calls. Rule for the calls: active = growth percent below 10; inactive = the rest.
# Experiments:
# Assay in all cases: NCI-60 one-dose screen, 48 h (100 = growth as untreated, 0 = no growth, -100 = all killed)
# NCI-H23 lung = test system: NCI-H23 lung
# NCI-H226 lung = test system: NCI-H226 lung
# NCI-H322M lung = test system: NCI-H322M lung
# HOP-62 NSCLC = test system: HOP-62 NSCLC
# NCI-H460 lung = test system: NCI-H460 lung
# HOP-92 NSCLC = test system: HOP-92 NSCLC
# NCI-H522 lung = test system: NCI-H522 lung
# A549/ATCC NSCLC = test system: A549/ATCC NSCLC
# 786-0 renal = test system: 786-0 renal
# COLO 205 colon = test system: COLO 205 colon
# DU-145 prostate = test system: DU-145 prostate
# K-562 leukemia = test system: K-562 leukemia
# MALME-3M melanoma = test system: MALME-3M melanoma
# MDA-MB-231 breast = test system: MDA-MB-231 breast
# RXF 393 renal = test system: RXF 393 renal
# SF-268 CNS = test system: SF-268 CNS
# SF-295 CNS = test system: SF-295 CNS
# SF-539 CNS = test system: SF-539 CNS
# UACC-257 melanoma = test system: UACC-257 melanoma
# M14 melanoma = test system: M14 melanoma
structure (smiles),measurement,setting,value
O=C(O)CCCc1ccc(N(CCCl)CCCl)cc1,growth,NCI-H23 lung; 10 µM,102% and 79.4%
same,growth,NCI-H23 lung; 75 µM,23.1%
same,growth,NCI-H226 lung; 10 µM,78.7% and 88.2%
same,growth,NCI-H226 lung; 75 µM,61.2%
same,growth,NCI-H322M lung; 10 µM,98.7% and 112%
same,growth,NCI-H322M lung; 75 µM,91.9%
same,growth,HOP-62 NSCLC; 10 µM,90.1% and 91.6%
same,growth,HOP-62 NSCLC; 75 µM,35%
same,growth,NCI-H460 lung; 10 µM,86.6% and 54.5%
same,growth,NCI-H460 lung; 75 µM,21%
same,growth,HOP-92 NSCLC; 10 µM,95.3% and 40.2%
same,growth,HOP-92 NSCLC; 75 µM,14.6%
same,growth,NCI-H522 lung; 10 µM,87.2% and 59.6%
same,growth,NCI-H522 lung; 75 µM,0.62% (active)
same,growth,A549/ATCC NSCLC; 10 µM,89.2%
same,growth,A549/ATCC NSCLC; 75 µM,46.1%
same,growth,786-0 renal; 10 µM,98.4% and 86.1%
same,growth,786-0 renal; 75 µM,9.49% (active)
same,growth,COLO 205 colon; 10 µM,104% and 105%
same,growth,COLO 205 colon; 75 µM,66.2%
same,growth,DU-145 prostate; 10 µM,111% and 98.7%
same,growth,DU-145 prostate; 75 µM,-5.07% (active)
same,growth,K-562 leukemia; 10 µM,103% and 58.3%
same,growth,K-562 leukemia; 75 µM,31.8%
same,growth,MALME-3M melanoma; 10 µM,98.7% and 88.9%
same,growth,MALME-3M melanoma; 75 µM,43%
same,growth,MDA-MB-231 breast; 10 µM,99.4% and 104%
same,growth,MDA-MB-231 breast; 75 µM,93.5%
same,growth,RXF 393 renal; 10 µM,106% and 87.8%
same,growth,RXF 393 renal; 75 µM,12%
same,growth,SF-268 CNS; 10 µM,87.6% and 69.9%
same,growth,SF-268 CNS; 75 µM,34%
same,growth,SF-295 CNS; 10 µM,100% and 78.8%
same,growth,SF-295 CNS; 75 µM,13.4%
same,growth,SF-539 CNS; 10 µM,87.8% and 72.3%
same,growth,SF-539 CNS; 75 µM,-40.7% (active)
same,growth,UACC-257 melanoma; 10 µM,104% and 73.4%
same,growth,UACC-257 melanoma; 75 µM,28.9%
same,growth,M14 melanoma; 10 µM unless noted,93.3% and 97.1%
CC[C@H](C)[C@H](NC(=O)[C@H]1CCCCN1C)C(=O)N(C)[C@H](C[C@@H](OC(C)=O)c1nc(C(=O)N[C@@H](Cc2ccccc2)C[C@H](C)C(=O)O)cs1)C(C)C,growth,NCI-H23 lung; 10 µM unless noted,25.9%
same,growth,NCI-H226 lung; 10 µM unless noted,11.6%
same,growth,NCI-H322M lung; 10 µM unless noted,51.5%
same,growth,HOP-62 NSCLC; 10 µM unless noted,12.2%
same,growth,NCI-H460 lung; 10 µM unless noted,11%
same,growth,HOP-92 NSCLC; 10 µM unless noted,14.8%
same,growth,NCI-H522 lung; 10 µM unless noted,-47.1% (active)
same,growth,A549/ATCC NSCLC; 10 µM unless noted,10.2%
same,growth,786-0 renal; 10 µM unless noted,15.6%
same,growth,COLO 205 colon; 10 µM unless noted,-80.3% (active)
same,growth,DU-145 prostate; 10 µM unless noted,4.56% (active)
same,growth,K-562 leukemia; 10 µM unless noted,7.63% (active)
same,growth,MALME-3M melanoma; 10 µM unless noted,55.2%
same,growth,MDA-MB-231 breast; 10 µM unless noted,28.2%
same,growth,RXF 393 renal; 10 µM unless noted,35.3%
same,growth,SF-268 CNS; 10 µM unless noted,34.2%
same,growth,SF-295 CNS; 10 µM unless noted,8.04% (active)
same,growth,SF-539 CNS; 10 µM unless noted,-10.5% (active)
same,growth,UACC-257 melanoma; 10 µM unless noted,49.3%
same,growth,M14 melanoma; 10 µM unless noted,8.87% (active)
CC(=O)OCC1OC([S-])C(OC(C)=O)C(OC(C)=O)C1OC(C)=O.[Au+].c1ccc(CN2[CH-]N(Cc3ccccc3)C(c3ccccc3)=C2c2ccccc2)cc1,growth,NCI-H23 lung; 4.75 µM,3.45% (active)
same,growth,NCI-H23 lung; 10 µM,2.04% (active)
same,growth,NCI-H226 lung; 4.75 µM,9.99% (active)
same,growth,NCI-H226 lung; 10 µM,92.1%
same,growth,HOP-62 NSCLC; 4.75 µM,-12.6% (active)
same,growth,HOP-62 NSCLC; 10 µM,45.1%
same,growth,NCI-H460 lung; 4.75 µM,1.76% (active)
same,growth,NCI-H460 lung; 10 µM,29.2%
same,growth,HOP-92 NSCLC; 4.75 µM,-24% (active)
same,growth,HOP-92 NSCLC; 10 µM,-9.45% (active)
same,growth,NCI-H522 lung; 4.75 µM,-68.7% (active)
same,growth,NCI-H522 lung; 10 µM,-27.9% (active)
same,growth,A549/ATCC NSCLC; 4.75 µM,8.63% (active)
same,growth,A549/ATCC NSCLC; 10 µM,59.2%
same,growth,786-0 renal; 4.75 µM,-33.7% (active)
same,growth,786-0 renal; 10 µM,-72.1% (active)
same,growth,COLO 205 colon; 4.75 µM,-75.6% (active)
same,growth,COLO 205 colon; 10 µM,13.6%
same,growth,DU-145 prostate; 4.75 µM,10.1%
same,growth,DU-145 prostate; 10 µM,11.3%
same,growth,K-562 leukemia; 4.75 µM,-15.1% (active)
same,growth,K-562 leukemia; 10 µM,-6.23% (active)
same,growth,MALME-3M melanoma; 4.75 µM,-20.1% (active)
same,growth,MALME-3M melanoma; 10 µM,-49% (active)
same,growth,MDA-MB-231 breast; 4.75 µM,-43.6% (active)
same,growth,MDA-MB-231 breast; 10 µM,-55.7% (active)
same,growth,RXF 393 renal; 4.75 µM,-65.4% (active)
same,growth,RXF 393 renal; 10 µM,-75% (active)
same,growth,SF-268 CNS; 4.75 µM,-6.05% (active)
same,growth,SF-268 CNS; 10 µM,-36% (active)
same,growth,SF-539 CNS; 4.75 µM,14.3%
same,growth,SF-539 CNS; 10 µM,41.8%
same,growth,UACC-257 melanoma; 4.75 µM,-17.4% (active)
same,growth,UACC-257 melanoma; 10 µM,20.6%
same,growth,M14 melanoma; 4.75 µM,8.95% (active)
same,growth,M14 melanoma; 10 µM,-12% (active)
CC12CCC3C(CCC4CC(O)CCC43C)C1CCC2=O (stereo not given),growth,NCI-H23 lung; 10 µM unless noted,98.4%
same,growth,NCI-H226 lung; 10 µM unless noted,98.1%
same,growth,NCI-H322M lung; 10 µM unless noted,102%
same,growth,HOP-62 NSCLC; 10 µM unless noted,95.8%
same,growth,NCI-H460 lung; 10 µM unless noted,100%
same,growth,HOP-92 NSCLC; 10 µM unless noted,74.5%
same,growth,NCI-H522 lung; 10 µM unless noted,61.9%
same,growth,A549/ATCC NSCLC; 10 µM unless noted,94.2%
same,growth,786-0 renal; 10 µM unless noted,78.1%
same,growth,COLO 205 colon; 10 µM unless noted,130%
same,growth,DU-145 prostate; 10 µM unless noted,103%
same,growth,K-562 leukemia; 10 µM unless noted,103%
same,growth,MALME-3M melanoma; 10 µM unless noted,102%
same,growth,MDA-MB-231 breast; 10 µM unless noted,111%
same,growth,RXF 393 renal; 10 µM unless noted,133%
same,growth,SF-268 CNS; 10 µM unless noted,116%
same,growth,SF-295 CNS; 10 µM unless noted,94.8%
same,growth,SF-539 CNS; 10 µM unless noted,99.1%
same,growth,UACC-257 melanoma; 10 µM unless noted,-10.3% (active)
same,growth,M14 melanoma; 10 µM unless noted,98.8%
O=[N+]([O-])c1ccc(OCc2ccc(S(=O)(=O)F)c(Cl)c2)c(Cl)c1,growth,NCI-H23 lung; 10 µM unless noted,99.2%
same,growth,NCI-H226 lung; 10 µM unless noted,93.4%
same,growth,NCI-H322M lung; 10 µM unless noted,116%
same,growth,HOP-62 NSCLC; 10 µM unless noted,106%
same,growth,NCI-H460 lung; 10 µM unless noted,115%
same,growth,HOP-92 NSCLC; 10 µM unless noted,77.5%
same,growth,NCI-H522 lung; 10 µM unless noted,89.1%
same,growth,A549/ATCC NSCLC; 10 µM unless noted,110%
same,growth,786-0 renal; 10 µM unless noted,79.9%
same,growth,COLO 205 colon; 10 µM unless noted,101%
same,growth,DU-145 prostate; 10 µM unless noted,118%
same,growth,K-562 leukemia; 10 µM unless noted,99%
same,growth,MALME-3M melanoma; 10 µM unless noted,98.6%
same,growth,MDA-MB-231 breast; 10 µM unless noted,85.9%
same,growth,RXF 393 renal; 10 µM unless noted,114%
same,growth,SF-268 CNS; 10 µM unless noted,95.8%
same,growth,SF-295 CNS; 10 µM unless noted,106%
same,growth,SF-539 CNS; 10 µM unless noted,93.6%
same,growth,UACC-257 melanoma; 10 µM unless noted,118%
same,growth,M14 melanoma; 10 µM unless noted,96.9%
